Compounds with a hit are over-represented: about 12% of the library has one in this group of screens.
PI5P4Ka inh – inhibitors of human PI5P4K alpha. 330,000 compounds, 1.2% hits. P48426. max response, %. PI5P4Kalpha enzyme, ADP-Glo luminescence, 60 min; active compounds read low; active means max response of -50% or lower; inconclusive means between -30% and -50%; inactive means -30% or higher; further: value at the top dose of about 77 µM; on the % scale 0 is the no-effect control and ±100 the full control effect
Target sequence (P48426 whole entry, looked up): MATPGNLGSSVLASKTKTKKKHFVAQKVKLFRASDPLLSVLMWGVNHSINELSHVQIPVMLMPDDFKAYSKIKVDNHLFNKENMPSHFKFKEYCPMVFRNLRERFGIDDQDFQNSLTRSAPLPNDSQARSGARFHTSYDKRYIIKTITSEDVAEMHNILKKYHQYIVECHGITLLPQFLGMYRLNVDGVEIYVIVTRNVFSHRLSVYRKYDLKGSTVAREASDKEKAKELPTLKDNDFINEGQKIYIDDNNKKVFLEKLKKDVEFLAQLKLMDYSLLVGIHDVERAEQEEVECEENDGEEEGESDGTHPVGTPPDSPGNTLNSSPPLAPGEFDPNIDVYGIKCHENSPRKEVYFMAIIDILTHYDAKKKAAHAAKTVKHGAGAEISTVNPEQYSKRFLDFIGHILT
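Reactions run in 0.038 M HEPES pH 7.4, 0.28 mM EGTA, 0.1% CHAPS and 5% DMSO, with PI5P4Kalpha, substrate, compound and 5 microM ATP final, one hour at room temperature. Readout is ADP-Glo luminescence.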
G9a block – blocks human histone lysine methyltransferase G9a; G9a H3K9 monomethylation, AlphaScreen, 2 h; Potency, µM (series often up to 102 µM), for inactives: at the top dose activity, negative = inhibition, hits mostly inhibitors; 350,000 compounds, 8.8% hits; Q96KQ7; further: potency means the concentration at half of the fitted maximal effect; on the % scale 0 is the no-effect control and ±100 the full control effect; nearly all actives have a fitted effect of over 75% in size
Target sequence (Q96KQ7 913-1193 limits assumed): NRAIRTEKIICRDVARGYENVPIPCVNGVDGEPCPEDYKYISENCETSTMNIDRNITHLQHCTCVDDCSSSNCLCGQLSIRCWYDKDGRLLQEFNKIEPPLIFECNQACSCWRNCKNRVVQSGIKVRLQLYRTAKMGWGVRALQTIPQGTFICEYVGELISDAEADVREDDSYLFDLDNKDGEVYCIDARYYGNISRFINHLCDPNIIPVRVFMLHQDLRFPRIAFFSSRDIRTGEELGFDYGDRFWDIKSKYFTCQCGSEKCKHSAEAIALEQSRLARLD
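AlphaScreen detection with an anti-monomethyl H3K9 antibody quantified product after a 2 h room-temperature reaction containing 500 nM biotinylated H3K9 peptide, 20 µM SAM and 20 nM enzyme, which had been preincubated 15 min with compound.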
JMJD2A Tudor – inhibitors of human JMJD2A Tudor domain. O75164. AlphaScreen JMJD2A-Tudor / H3K4me3 peptide binding. Potency, µM (highest dose often 114 µM), inactives show at the highest dose activity change, negative = inhibition, actives largely listed as inhibitors. 390,000 compounds, 4.4% hits; further: potency means the concentration at half of the fitted maximal effect; on the % scale 0 is the no-effect control and ±100 the full control effect; nearly all actives have a fitted effect of over 50% in size
PLK1 PBD inh – inhibitors of human PLK1 polo-box domain binding; P53350; Plk1 PBD binding of FITC phosphopeptide, fluorescence polarization; Potency, µM, without a hit: max response, negative = inhibition, actives largely listed as inhibitors; 360,000 compounds, 2.8% hits; AID 720504; further: potency means the concentration at half of the fitted maximal effect; series mostly up to about 57 µM; on the % scale 0 is the no-effect control and ±100 the full control effect; nearly all actives have a fitted effect of over 65% in size
BAZ2B inh – inhibitors of human BAZ2B bromodomain. AlphaScreen BAZ2B-H3K14Ac peptide displacement. Potency, µM (top dose mostly 114 µM), for inactives: at the highest dose activity change, negative = inhibition, most hits filed as inhibitors. 360,000 compounds, 4.4% hits; further: potency means the concentration at half of the fitted maximal effect; on the % scale 0 is the no-effect control and ±100 the full control effect; nearly all actives have a fitted effect of over 60% in size
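AlphaScreen luminescence quantifies BAZ2B engagement of H3K14Ac peptide; the protein and biotinylated peptide are both at 50 nM final, buffer PBS pH 7.4 with 0.01% Tween-20, all steps at room temperature.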
HP1b chromo inh – HP1-beta chromodomain-methylated histone interaction inhibition; P83916; AlphaScreen HP1-beta / biotin-H3K9me3 peptide binding; Potency, µM (series often up to 114 µM), inactives show top-dose activity change, negative = inhibition, actives largely listed as inhibitors; 390,000 compounds, 0.56% hits; further: potency means the concentration at half of the fitted maximal effect; nearly all actives have a fitted effect of over 70% in size
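AlphaScreen: HP1-beta (50 nM) preformed 30 min with biotin-H3(1-18)K9me3 peptide (50 nM) in PBS pH 7.4, 0.01% Tween-20. Compound added for 30 min at RT, then streptavidin donor/nickel chelate acceptor beads (10 ug/mL) for 30 min.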
* hit, by the source's call; ? = inconclusive; nt = no result shown; [ ] = remark or other dose. Unless noted, the call rests on the fitted dose curve; in most records, active means well fitted curve in the direction sought with a large enough effect; inconclusive means small, poorly fitted or top-dose-only effect, or another doubt; inactive means no such curve, though single readings can be large; an effect the other way counts as inactive or inconclusive.

SMILES	PI5P4Ka inh	G9a block	JMJD2A Tudor	PLK1 PBD inh	BAZ2B inh	HP1b chromo inh
CC(C)CCN1CCN(Cc2ccc(C#CCCO)cc2)CC1CCO (stereo not given)	2	-30%	-16%	-3%	-3%	4%
Cc1ccccc1Cn1cnc2c([N+](=O)[O-])c(C)c(C)cc21	-1	35%[59 µM]	-29%	0%	?	13%
Cc1[nH]c2ccccc2c1/C=N/NC(=O)c1ccccc1	-22	15%	-13%	2%	-5%	36%
COc1cc(C=NNC(=O)c2ccc(NS(=O)(=O)c3cccs3)cc2)cc(Br)c1O	-82*	nt	-8%	-3%	nt	7%[57 µM]
Cc1c(C=Nc2ccc(S(=O)(=O)N(C)C)cc2)c(O)[nH]c(=O)c1C#N	-90*	nt	-8%	0%	nt	16%
COc1cccc(NC(=O)Cn2c(=O)ccc3cc(S(=O)(=O)N4CCC(C)CC4)ccc32)c1	nt	0%[59 µM]	-20%	nt	-1%	21%[57 µM]
CCNC(=O)C1CC(=O)N(Cc2ccc3c(c2)OCO3)C(=Nc2ccc(OCC)cc2)S1 (stereo not given)	3	0%[12.7 µM]	-1%	-5%	50µM*	32%
O=C(CC1SC(N2CCCC2)=NC1=O)Nc1ccc(C(=O)NCCOc2ccccc2F)cc1 (stereo not given)	6	-27%	-4%	-8%	8%	16%
O=C(COC(=O)c1ccc(Cl)cc1O)Nc1cccnc1Cl	4	50µM*	-6%	-13%	0%	12%
O=P(O)(Cc1ccccc1)c1ccccc1	2	nt	nt	-2%	nt	nt
NSc1nc(N)c2nc(-c3ccccc3)c(-c3ccccc3)nc2n1	-53*	6.3µM*	-31%	13µM*	-24%	2%
COc1ccccc1N1CCN(C(c2cc3cc(C)ccc3[nH]c2=O)c2nnnn2C2CCCC2)CC1 (stereo not given)	nt	?	-16%	-4%	-38%	20%
S=C(NCCCc1cnc[nH]1)NCCCN(Cc1ccc(Cl)cc1)c1ccc(-c2ccccc2)cn1	nt	nt	50µM*	nt	nt	?
O=C(NCc1cccnc1)c1cc(S(=O)(=O)N2CCCC2)c(Cl)cc1Cl	2	?	-5%	0%	-14%	14%
O=C(CCl)Nc1ncc(S(=O)(=O)c2ccc([N+](=O)[O-])cc2)s1	-1	nt	-10%	-7%	nt	14%
Cc1ccc(C2=NN(C(=O)CCl)C(c3ccco3)C2)o1 (stereo not given)	2	40µM*	-18%	-8%	-23%	?
COc1ccccc1C(=O)NC(=O)COC(=O)C1CC1C (stereo not given)	-7	-6%[59 µM]	-1%	-7%	-5%	31%
O=C(CN1CCOCC1)Nc1ccc2c(c1)CCC2	-20	2%	-12%[11.4 µM]	27µM*	-16%	12%
O=C(CS(=O)(=O)Cc1ccccc1)Nc1nnc(C2CCCCC2)s1	nt	56µM*	-17%	-4%	-6%	16%
CC(C)CCn1c(SCc2ccc(Cl)cc2)nc2c1c(=O)[nH]c(=O)n2C	nt	14µM*	-21%	27µM*	-26%	-32%
O=C(Nc1ccc(N2CCOCC2)cc1)C1(c2ccc(Cl)cc2)CCC1	4	45µM*	-33%	-6%	?	-6%
CN(C)C1CCN(C(=O)c2cccc(OC3CCN(S(=O)(=O)N(C)C)CC3)c2)C1 (stereo not given)	2	1%	-5%	0%	-21%	24%
CCCCCC(=O)/C=C/C=C\C/C=C\C/C=C\CCCC(=O)O	nt	25%[59 µM]	nt	nt	nt	nt
Cc1ccoc1C(=O)NCc1occc1C(=O)O	-13	45µM*	?	-16%	?	-3%
CCOc1cccc(C2C(C(=O)c3ccco3)=C(O)C(=O)N2Cc2ccncc2)c1 (stereo not given)	-6	35µM*	?	0%	-8%	19%
SMILES	PI5P4Ka inh	G9a block	JMJD2A Tudor	PLK1 PBD inh	BAZ2B inh	HP1b chromo inh
COCCSc1ccccc1C(=O)Nc1ccc(Cl)cc1	-25	7.1µM*	?	-12%	?	20%
Cc1ccc(-c2n[nH]c(=S)n2/N=C/c2ccncc2)cc1	15	1.6µM*	?	?	-12%	-16%
Oc1ccc(N=Nc2ccccc2)o1	1	40µM*	-17%	?	-16%	26%
O=C1C(=O)N(C2CCNCC2)CCN1Cc1ccccc1	nt	?	-16%	nt	1%	0%
O=C(Nc1ccc(S(=O)(=O)Nc2cnc3ccccc3n2)cc1)c1ccccc1Br	-14	1%[59 µM]	-12%	-5%	-5%	2%
CCc1cccc(C)c1NC(=O)CCCn1c(=O)c2cccn2c2cccnc21	-15	66%	-5%	24µM*	-14%	2%
CC(=O)N1c2ccc(S(=O)(=O)NCCC(=O)Nc3ccc(C)cc3Br)cc2CC1C (stereo not given)	nt	-3%[59 µM]	3%	nt	-14%	36%
O=C(NCCN1CCC(n2c(=O)[nH]c3ccccc32)CC1)c1ccncc1	0	nt	nt	-4%	nt	nt
COc1cc(Cl)c(C)cc1NS(=O)(=O)c1c(C)nc2sccn2c1=O	nt	-6%[59 µM]	-19%	nt	-12%	0%
Cc1ccc(S(=O)(=O)N2CCN(C(=O)CN3CCN(c4ccc(O)cc4)CC3)CC2)cc1	-5	nt	45µM*	-7%	nt	?
CCOc1ncccc1C(=O)Nc1cc(S(=O)(=O)N2CCCCCC2)ccc1OC	8	-9%	-7%	-2%	10%	19%
CCCSc1nc(C)c(-c2csc(C(C#N)=C3CCCC3)n2)cc1C#N	nt	?	50µM*	-4%	20µM*	1%
CCCSc1nnc(CSc2nc(C)cc(C)n2)n1C	-10	-6%	56µM*	21µM*	0%	1%
CC(C)c1ccccc1NCC(=O)N1CCN(Cc2ccccc2)CC1	3	50µM*	-29%	-8%	-33%	24%
O=C1NC(=S)N/C1=C/c1cccnc1	-8	?	-5%[11.4 µM]	24µM*	-20%	-3%
N#Cc1nc(COc2ccc(Cl)cc2Cl)oc1N1CCN(c2ccccc2)CC1	nt	-2%[2.33 µM]	-35%	-4%	?	-6%
CCc1ccc(S(=O)(=O)c2nnn(-c3ccc(F)cc3)c2N)cc1	nt	-3%[59 µM]	1%	nt	2%	29%
O=C1NC[C@@H](CCCCN2C[C@H](Cc3ccc(O)cc3)N(CCC3CCCCC3)C(=O)C2=O)N(CCC2CCCCC2)C1=O	-4	nt	nt	-10%	nt	nt
CCOC(=O)C1CCN(C/C=C/c2ccccc2)CC1	0	45µM*	79µM*	-4%	?	-37%
O=C(Nc1ncc(S(=O)(=O)c2ccc([N+](=O)[O-])cc2)s1)c1ccc2ccccc2c1	-7	20%[59 µM]	-18%	0%	-26%	20%
CCc1nc2c(OCC(=O)c3ccc(F)cc3)cccn2c1N(C)C(=O)c1ccc(OC)cc1	0	nt	nt	-13%	nt	nt
COc1ccc(N2CCN(C(c3ccccc3)c3nnc(-c4ccccc4Cl)o3)CC2)cc1 (stereo not given)	nt	13µM*	50µM*	nt	40µM*	?
CCOc1ccc(-n2ccnc2SCC(=O)Nc2cc(C)ccc2C)cc1	nt	6%[59 µM]	-8%	nt	?	7%[57 µM]
CCN=C1S/C(=C\c2ccc(-c3cccc(C(=O)O)c3)o2)C(=O)N1CC	-27	40µM*	?	?	?	47%

Screening data: PubChem BioAssay, National Center for Advancing Translational Sciences (NCATS)
